Screens (PubChem)
gsp ag: qHTS for Agonist of gsp, the Etiologic Mutation Responsible for Fibrous Dysplasia/McCune-Albright Syndrome: qHTS; Potency, µM (highest dose often 76.9 µM), for inactives: top-dose activation (cAMP increase), most hits filed as activators; gsp mutant cells, cAMP HTRF, 30 min; 340,000 compounds, 0.13% hits; active = well fitted activation curve with a large enough effect; inconclusive = small, poorly fitted or top-dose-only effect, or another doubt; inactive = no such curve, though single readings can be large or run the other way; cell line not stated here;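 also: phosphodiesterase inhibitor Ro 20-1724 added with compounds to block cAMP breakdown; potency is read from the fitted curve at half-maximal effect; nearly all actives have a fitted effect of over 60% in size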
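Cells stably selected in G418 were plated at 2000/well, grown 16-24 hr, then given compounds in DMSO with the PDE inhibitor […] (300 uM solution added) for 30 min at 37C; cAMP was read by HTRF.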
miR-21 act: qHTS Assay for Modulators of miRNAs and/orActivators of miR-21. 340,000 tested, under 10 active. Potency, µM (highest dose often 38.3 µM), without a hit: at the highest dose activity change, positive = activation, actives largely listed as activators. HeLa miR-21 FLuc reporter, luciferase, 48 h;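 also: % of control where 0% means no effect; miR-21 action dims this reporter so a rising signal means less miR-21 action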
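HeLa miR-21-FLuc reporter line, endogenous miR-21; 2000 cells/well in DMEM/10% FBS; compound titration up to ~40uM final, 48 h, 37 degree Celsius; luciferase detection reagent, 15 min lysis, CCD luminescence.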
RXFP1 antagonist: qHTS Assay for Antagonists of the Relaxin Receptor RXFP1. Relaxin receptor 1 (Homo sapiens), Q9HBX9. HEK293-RXFP1, relaxin-stimulated cAMP HTRF, 30 min; hits give low values. activity change, negative = inhibition, % at 57.5 µM. 350,000 compounds, 0.59% hits;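 active = activity change of -60% or lower, but not beyond a set lower limit; inconclusive = change between -60% and -40%, or beyond the set limit; inactive = change above -40%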; also: % is scaled to controls: 0 for no effect and ±100 for the full control effect
Target sequence (Q9HBX9 whole entry, looked up): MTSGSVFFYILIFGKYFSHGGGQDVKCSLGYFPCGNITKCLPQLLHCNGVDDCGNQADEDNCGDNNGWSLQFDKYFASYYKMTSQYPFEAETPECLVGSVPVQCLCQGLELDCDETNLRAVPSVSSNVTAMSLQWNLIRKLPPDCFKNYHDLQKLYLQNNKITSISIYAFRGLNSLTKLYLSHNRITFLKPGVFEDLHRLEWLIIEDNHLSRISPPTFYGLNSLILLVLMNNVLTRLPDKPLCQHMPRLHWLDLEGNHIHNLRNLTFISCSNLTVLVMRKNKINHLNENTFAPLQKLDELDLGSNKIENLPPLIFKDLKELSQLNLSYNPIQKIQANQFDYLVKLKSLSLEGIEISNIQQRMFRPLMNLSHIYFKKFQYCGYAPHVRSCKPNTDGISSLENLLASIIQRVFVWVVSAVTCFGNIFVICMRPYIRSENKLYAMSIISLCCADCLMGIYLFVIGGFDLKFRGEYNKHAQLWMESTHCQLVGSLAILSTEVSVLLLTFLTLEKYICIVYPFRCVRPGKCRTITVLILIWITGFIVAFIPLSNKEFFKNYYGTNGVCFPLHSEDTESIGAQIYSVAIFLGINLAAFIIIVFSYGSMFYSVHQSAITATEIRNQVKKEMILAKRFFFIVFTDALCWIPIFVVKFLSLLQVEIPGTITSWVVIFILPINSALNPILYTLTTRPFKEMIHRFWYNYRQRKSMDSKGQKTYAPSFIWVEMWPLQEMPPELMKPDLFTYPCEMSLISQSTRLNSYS
gsp antag: qHTS for Antagonists of gsp, the Etiologic Mutation Responsible for Fibrous Dysplasia/McCune-Albright Syndrome: qHTS; Potency, µM (doses to about 76.9 µM), inactives show at the highest dose activity change, negative = inhibition, most hits filed as inhibitors; 340,000 compounds, 0.4% hits; AID 624288, 2012; gsp-mutant cells, cAMP HTRF, 30 min; calls by dose curve; cell line not stated here;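 also: intracellular cAMP measured with PDE inhibitor Ro 20-1724 present during compound exposure; potency is read from the fitted curve at half-maximal effect; % is scaled to controls: 0 for no effect and ±100 for the full control effect; nearly all actives have a fitted effect of over 65% in size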
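G418-selected cells were plated in DMEM/10% FBS for 16-24 h at 37C, then treated with compounds plus the PDE inhibitor […] (300 uM solution added) for 30 min at 37C. Intracellular cAMP was measured by HTRF after 30 min lysis at room temperature.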
KinaseGlo FLuc: Counterscreen for Luciferase (Kinase-Glo TM) Inhibition; Kinase-Glo luciferase, ATP luminescence, 8 min; Potency, µM (series often up to 38.3 µM), for inactives: top-dose activity change, negative = inhibition, hits mostly inhibitors; 200,000 compounds, 0.28% hits; AID 1379, 2008; also: potency is read from the fitted curve at half-maximal effect; % is scaled to controls: 0 for no effect and ±100 for the full control effect; nearly all actives have a fitted effect of over 60% in size
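Inhibition of Kinase-Glo luciferase light generation was assessed at 10 uM ATP in pH 7.2 imidazole buffer, with luminescence measured after eight minutes at ambient temperature.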
RXFP1 agonist: qHTS Assay for Agonists of the Relaxin Receptor RXFP1 | HEK293T-RXFP1 cAMP TR-FRET, 30 min; response scale: percent of porcine relaxin response, buffer zero | Potency, µM (top dose mostly 57.5 µM), for inactives: at the highest dose activation, most hits filed as activators | 370,000 compounds, 0.3% hits | AID 2676, 2010 | Relaxin receptor 1 (Homo sapiens), Q9HBX9; also: potency is read from the fitted curve at half-maximal effect; % is scaled to controls: 0 for no effect and ±100 for the full control effect; nearly all actives have a fitted effect of over 60% in size
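cAMP rise read by TR-FRET after 30 min, 37C compound exposure (up to 58 uM) in RXFP1-transfected HEK293 cells with Ro 20174 present. EC50 from Hill-equation fits, with 29 nM porcine relaxin as 100% and buffer as basal.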
An asterisk follows results filed as active; ? = inconclusive; · = not tested or not shown; [ ] = another dose, or the depositor's remark. Sampled rows, rich in hits. Any-hit rate of the full collection: about 1%. Unless noted, calls follow the shape of the dose curve; as a rule, active = well fitted curve in the direction sought with a large enough effect; inconclusive = small, poorly fitted or top-dose-only effect, or another doubt; inactive = no such curve, though single readings can be large; an effect the other way counts as inactive or inconclusive.

SMILES	gsp ag	miR-21 act	RXFP1 antagonist	gsp antag	KinaseGlo FLuc	RXFP1 agonist
Cn1c(=O)c(C(=O)NNC(=O)c2ccccc2Cl)c(O)c2ccccc21	-25%	-4%	-66*	-17%	·	2%
O=S(=O)(NCc1nc2cccnc2n1Cc1ccccc1Cl)c1ccc(F)c(Cl)c1	·	11%	-17	·	·	0%
COc1cc(NC(=O)CCc2nnc3ccc(N4CCN(c5cccc(OC)c5)CC4)nn23)cc(OC)c1	?	1%	4	10%	·	16µM*
COc1cc(C2c3c(-c4ccccc4O)n[nH]c3C(=O)N2Cc2ccco2)ccc1OCC(C)C (stereo not drawn)	·	?	-68*	·	·	2%
Cc1noc(C)c1CSCC(=O)Nc1nc(-c2ccc(F)c(F)c2)cs1	14%[15.4 µM]	·	-34	35µM*	·	1%
Cc1nnc(N2CCN(C(=O)Nc3cc(F)ccc3F)CC2)c2nn(-c3ccc(Cl)cc3)c(C)c12	·	0%	2	·	·	8%
Cc1ccc(/C=C/c2nc3ccccc3[nH]2)o1	-4%[15.4 µM]	4%	-10	-10%	13µM*	0%
Cn1c(SCc2cccnc2)nc2c(c1=O)SCC2	-12%[15.4 µM]	-1%	-14	-2%	-2%	0%
c1ccc(-c2nnnn2-c2ccccc2)cc1	11%	0%	3	-12%	·	1%
CC(C)CS(=O)(=O)c1oc(-c2ccc(F)cc2)nc1S(=O)(=O)c1ccccc1	·	?	-82*	·	·	4%
Cc1cc(-c2ccc(C)c(S(=O)(=O)Nc3cccc(C#N)c3)c2)on1	·	9%	-24	·	·	1%
COc1cc(Cl)c(NC(=O)CCc2nc3cccnc3n2-c2ccccc2)c(OC)c1	·	-14%	-8	·	·	-3%
CCN(CC)S(=O)(=O)c1ccc2c(c1)nc(SCn1nnc3ccccc3c1=O)n2CC	35µM*	-5%	5	6%	15%	27%
CCOC(=O)c1cc(-c2ccc(OC)cc2)n(CCC(=O)Nc2cccc(C(C)=O)c2)c1C	·	19%	-26	·	·	0%
CCN(CC)c1ccc(/C=N/n2c(-c3ccccc3Br)n[nH]c2=S)cc1	-11%[15.4 µM]	-3%	-84*	?	·	0%
CC[C@]1(O)C[C@H]2CN(CCc3c([nH]c4ccccc34)[C@@](C(=O)OC)(c3cc4c(cc3OC)N(C=O)[C@H]3[C@@](O)(C(=O)OC)[C@H](OC(C)=O)[C@]5(CC)C=CCN6CC[C@]43[C@@H]65)C2)C1	·	·	11	·	·	·
CC(=O)Oc1c(C)cc(Cl)cc1C(=O)Nc1ccc([N+](=O)[O-])cc1Cl	-26%	10%	-16	3.5µM*	-3%	6%
Cc1ccc(SCC(=O)Nc2cc([N+](=O)[O-])ccc2O)cc1	-28%[15.4 µM]	-30%	-25	50µM*	0%	-1%
COC(=O)Sc1nc(N2CCOCC2)c2c(c1C#N)CC(C)(C)OC2	14µM*	-12%	15	15%	·	8%
CS(=O)(=O)Nc1ccc(C2=NN(C(=O)C3CCCCC3)C(c3cccs3)C2)cc1 (stereo not drawn)	10%[15.4 µM]	0%	-21	25µM*	2%	0%
Cc1ccc(-n2nc3c(=O)n(CC(=O)NCCC4=CCCCC4)nc(C)c3c2C)cc1	0%	0%	-102*	-9%	·	8%
Cc1cc(C)cc(OCC(=O)Nc2nonc2-c2ccc(Br)cc2)c1	·	-9%	2	·	·	?
CCCCc1cc2c(cn1)=C(OC(=O)c1ccc(Cl)nc1)C(C)(OC(=O)CC)C(=O)C=2 (stereo not drawn)	·	·	·	·	-4%[7.66 µM]	·
CC(=O)N1CCc2c(sc3c2c(=O)n(-c2cc(Cl)ccc2C)c(=O)n3C)C1	·	2%	·	·	·	1%
N#Cc1cccc(S(=O)(=O)N2CCN(c3ccnc4cc(Cl)ccc34)CC2)c1	-32%	8%	-3	25µM*	·	-3%
SMILES	gsp ag	miR-21 act	RXFP1 antagonist	gsp antag	KinaseGlo FLuc	RXFP1 agonist
CN(C(=O)COc1ccccc1C(=O)NCCOc1ccccc1)c1ccccc1	-18%	?	-28	35µM*	4%	2%
CCc1ccc(C2c3c(-c4cc(C)ccc4O)n[nH]c3C(=O)N2CCO)cc1 (stereo not drawn)	·	-24%	-16	·	·	0%
CC(=O)SCC(CC(=O)c1ccc(C)cc1)C(=O)O (stereo not drawn)	·	·	-26	·	·	·
CC(=O)c1ccc(N2C(=O)N(Cc3cccc(C(F)(F)F)c3)c3ccccc3S2(=O)=O)cc1	·	20%	·	·	·	2%
COc1cc(NS(=O)(=O)c2ccc(NC(=O)c3cccs3)cc2)nc(OC)n1	19%[15.4 µM]	0%	0	22µM*	·	0%
Clc1ccc(Cl)c(OCCCCNCc2ccccc2)c1	6%	-2%	-1	7%	-2%	3%
O=c1oc2ccc(Cl)cc2cc1-c1nc(-c2cccs2)no1	·	-1%	-15	·	·	1%
COc1cccc(CN2CC(C(=O)N(C)Cc3ccc(C)cc3)CCC2=O)c1 (stereo not drawn)	20%	-18%	10	0%	·	-2%
O=C(/C=C/Nc1ccccc1O)c1ccco1	3%[15.4 µM]	-62%	-24	4%	·	5%
O=C(CSc1cn(CC(=O)N2CCCCC2)c2ccccc12)NCc1ccccc1	·	9%	2	·	·	-1%
Cc1ccc2c(c1)nnn2C1CCN(S(=O)(=O)c2cccc(S(=O)(=O)N(C)C)c2)CC1	18%	22%	1	25µM*	-2%	0%
